Results: PubChem BioAssay (NCI)
Compounds without any hit were thinned out: in the full panel of roughly 79,000, 15% have a hit. The source made the active and inactive calls. Rule as the data show it: active = growth inhibition above about 70%; inactive = the rest.

What was measured:
[1] = NCI Yeast Anticancer Drug Screen. Data for the rad50 strain (AID 155);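 also: 0% = growth of vehicle-only cultures of the same strain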; conditions: S. cerevisiae rad50 strain growth inhibition; at 50.0 µM; hits give high values
Method in brief: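 Genetically altered yeast (DNA repair pathway); compound treatment; growth inhibition vs vehicle ctrl.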

[2] = NCI Yeast Anticancer Drug Screen. Data for the mec2-1 strain (AID 157); conditions: S. cerevisiae mec2-1 strain, at 50.0 µM, hits give high values
Method in brief: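 Using mec2-1 yeast: add compound, measure growth, express inhibition versus vehicle-treated cultures.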

[3] = NCI Yeast Anticancer Drug Screen. Data for the sgs1 mgt1 strain (AID 161);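 also: 0% = growth of cultures given vehicle only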; conditions: S. cerevisiae sgs1 mgt1 strain, at 50.0 µM, hits give high values
Method in brief: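 Percent growth inhibition was derived by comparing compound-exposed mutant yeast with vehicle-exposed cultures. The strain carries alterations in DNA damage repair.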

[4] = NCI Yeast Anticancer Drug Screen. Data for the cln2 rad14 strain (AID 165);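 also: 0% = growth equal to vehicle treated cultures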; conditions: S. cerevisiae cln2 rad14 strain, at 50.0 µM, hits give high values
Method in brief: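 Yeast strain cln2 rad14, bearing defects in cell cycle control and DNA repair, serves as the test system; values reflect growth inhibition compared with vehicle.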

[5] = NCI Yeast Anticancer Drug Screen. Data for the bub3 strain (AID 167); conditions: S. cerevisiae bub3 mutant strain, at 50.0 µM, hits give high values
Method in brief: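 Yeast carrying a defined mutation is treated with each compound, and growth is compared with that of vehicle-exposed cells to give inhibition.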

[6] = NCI Yeast Anticancer Drug Screen. Data for the mlh1 rad18 strain (AID 175); conditions: S. cerevisiae mlh1 rad18 strain growth inhibition; at 50.0 µM; hits give high values
Method in brief: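 Steps: expose repair-defective yeast to compound; measure growth; express inhibition against vehicle-treated controls.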

Measured: growth inhibition

Nc1ncnc2c1ncn2C1CCC(COS(N)(=O)=O)C1 (stereo unspecified)
inactive: [1] 4.3% | [2] 3.65% | [3] 5% | [4] -6.7% | [5] 4.2% | [6] 15.4%

COC(=O)CCC(NC(=S)N/N=C(\C)c1cccs1)C(=O)OC (stereo unspecified)
inactive: [1] 14.1% | [2] -10.3% | [3] 17.3% | [4] 0.45% | [5] 7.4% | [6] -0.25%

O=S(=O)(O/C(=C(\OS(=O)(=O)C(F)(F)C(F)(F)C(F)(F)C(F)(F)F)c1ccccc1)c1ccccc1)C(F)(F)C(F)(F)C(F)(F)C(F)(F)F
inactive: [1] -6% | [2] -14.1% | [3] -23.4% | [4] -18.1% | [5] 7.9% | [6] -5.85%

CN(C)c1ccc(NC2COc3ccccc3C2=O)cc1 (stereo unspecified)
inactive: [1] -13.1% | [2] 3.9% | [3] 17.4% | [4] -17.2% | [5] 67% | [6] -6.6%

O=C1C(=O)N(c2cc(Cl)ccc2Cl)C(=O)C(=O)C1c1nc2ccccc2s1
inactive: [1] -7.8% | [2] 18.6% | [3] 0.3% | [4] -18.8% | [5] 9.4% | [6] -19.4%

O=C(CCC(O)(C(=O)c1ccccc1)c1ccccc1)c1ccccc1 (stereo unspecified)
inactive: [1] 9.25% | [2] 9.5% | [3] -0.1% | [4] 6.35% | [5] 0.4% | [6] 26.4%

Nc1nc2ncc(=O)[nH]c2c(=O)[nH]1
inactive: [1] -35.1% | [2] -4.2% | [3] -8.55% | [4] -31.3% | [5] 20.3% | [6] -8.4%

CCSC(COC(C)=O)(SCC)C(OC(C)=O)C(OC(C)=O)C(COC(C)=O)OC(C)=O (stereo unspecified)
inactive: [1] 10.9% | [2] 6.55% | [3] -9% | [4] -6.3% | [5] -2.6% | [6] 14.4%

COCOS(C)(=O)=O
inactive: [1] -4.05% | [2] -14.3% | [3] -2.85% | [4] 4.8% | [5] 9.4% | [6] -3.65%

COc1ccc(/C=C/C(C)=O)c(OC)c1
inactive: [1] 3% | [2] -12.3% | [3] 2.15% | [4] -20.6% | [5] 0.05% | [6] -4.95%

COc1cc2c(C)nc3c4cc5c(cc4ccc3c2cc1OC)OCO5
inactive: [1] -12.4% | [2] 8.2% | [3] 18.2% | [4] -41.9% | [5] 40.2% | [6] 1%

CC1=CC(/C=C(\C)CCCc2ccoc2)C2(OC(=O)C(C)=C2O)[C@H]2C1CC[C@@H]2C (stereo partly specified)
inactive: [1] 49.9% | [2] 58.3% | [3] 53.5% | [4] 66% | [5] 55.5% | [6] 54.9%

CCCCCCSCCO
inactive: [1] -13.2% | [2] -35% | [3] -11.9% | [4] 23.6% | [5] -30.9% | [6] 2.55%

CCOC(=O)CC/C(=N/Nc1ccc(Cl)cc1[N+](=O)[O-])C(=O)OCC
inactive: [1] 11.7% | [2] -39.9% | [3] -31.9% | [4] -7.6% | [5] -24.6% | [6] -0.4%

O=C1CC2CCCC23CC2(CCN13)OCCO2 (stereo unspecified)
inactive: [1] -3.15% | [2] 0.7% | [3] -0.3% | [4] -27.4% | [5] -2.3% | [6] 6.35%

Nc1ccc(C(=O)OCCN2CCN(CCOC(=O)c3ccc(N)cc3)CC2)cc1
inactive: [1] 28.9% | [2] 13.4% | [3] 12.6% | [4] 16.2% | [5] 1.6% | [6] 28.4%

Nc1ccccc1/C=C/c1ccnc2ccccc12
inactive: [1] 3.7% | [2] 2.55% | [3] 23.6% | [4] 10.2% | [5] -18.1% | [6] 47.8%

C=CCC1(C(=O)NC)c2ccccc2-c2ccccc21
inactive: [1] -8.85% | [2] -6.4% | [3] 1% | [4] -18.8% | [5] 43.1% | [6] -38.1%

c1ccc2c(c1)ccc1c3c(oc12)CCCC3
inactive: [1] -10.5% | [2] -6.45% | [3] -15.7% | [4] -36.4% | [5] 0.25% | [6] -5.9%

C/C=C(\Cl)C=O
inactive: [1] 12.4% | [2] 5% | [3] -22.9% | [4] -9.7% | [5] 3.5% | [6] 11.2%

S=c1[nH]ncc(SCc2ccccc2)c1SCc1ccccc1
inactive: [1] 2.95% | [2] 2.85% | [3] -8.05% | [4] -15.1% | [5] 7.1% | [6] 7.55%

CC1CC(c2ccccc2)Nc2nc3ccccc3n21 (stereo unspecified)
inactive: [1] 5.65% | [2] 3.45% | [3] -4.7% | [4] 7.95% | [5] 5.65% | [6] -14.3%

CCCCCCC1NN(C(C)=O)C(CCCCCC)NN1C(C)=O (stereo unspecified)
inactive: [1] 10.5% | [2] -4.1% | [3] 7.65% | [4] 49.1% | [5] 7.1% | [6] -3.75%

N#CC1C=CN(Cc2ccccc2)C=C1C(=O)c1ccccc1 (stereo unspecified)
inactive: [1] -1.5% | [2] -3.9% | [3] -5.85% | [4] 2.55% | [5] 7.6% | [6] 5.2%

CCCCC1(O)CC2CC1C(C)C2(C)C (stereo unspecified)
inactive: [1] 0.3% | [2] 7.75% | [3] -3.45% | [4] 22.1% | [5] 16.4% | [6] 2.5%

Cc1cccc(-c2nnc3s/c(=C\c4ccc5c(c4)OCO5)c(=O)n23)c1
inactive: [1] -20.1% | [2] -12.2% | [3] -1.45% | [4] 11.7% | [5] 4.35% | [6] 0.65%

CCCCNc1ccc([N+](=O)[O-])cc1[N+](=O)[O-]
inactive: [1] 16.2% | [2] -15.4% | [3] 18.4% | [4] 6.55% | [5] 41.9% | [6] -0.6%

CCCNC(=O)N(CCC)S(=O)(=O)c1ccc(Cl)cc1
inactive: [1] -6.85% | [2] 8.45% | [3] 12.3% | [4] 24.6% | [5] 22.7% | [6] 25.6%

CC1(C)COC(c2ccc(C(F)(F)F)cc2C(O)c2ccc3ccccc3c2)=N1 (stereo unspecified)
inactive: [1] 11.8% | [2] -2.15% | [3] 3.8% | [4] 10.3% | [5] -3.3% | [6] 10.3%

Cc1c(-c2ccccc2)c(=O)oc2ccc(Cl)cc12
inactive: [1] -34% | [2] -8.5% | [3] 1.1% | [4] -9.85% | [5] -14.9% | [6] -15.2%

CN1CN(C)C(c2ccncc2)=C1c1ccncc1
inactive: [1] -36% | [2] -47.5% | [3] -29.9% | [4] -0.5% | [5] -58.3% | [6] -19.5%

Cc1cccc(C)c1NC(=O)OC(C)C
inactive: [1] 4.8% | [2] 5.65% | [3] -28.3% | [4] -32.5% | [5] 11.8% | [6] -12.7%

CCOC(=O)C1SC(=Nc2ccc(OC)c(OC)c2)N=C1C (stereo unspecified)
inactive: [1] 17.9% | [2] 4.2% | [3] 50.3% | [4] 4.95% | [5] 29.9% | [6] 1.4%

C=Nc1ccc([N+](=O)[O-])c(N=C)c1
inactive: [1] -2.85% | [2] -0.25% | [3] -9.7% | [4] -18% | [5] 2.7% | [6] 5.15%

COc1cc([N+](=O)[O-])c(C(=O)O)c(C(=O)O)c1OC
inactive: [1] 9.8% | [2] -5.55% | [3] 3.7% | [4] -2.2% | [5] 1.7% | [6] 1.15%

CCCCCCC(O)C/C=C\CCCCCCCC(=O)O (stereo unspecified)
inactive: [1] -14% | [2] -3.7% | [3] -30.9% | [4] 62.9% | [5] -9.2% | [6] -15.9%

O=C(NC(=O)c1c(F)cccc1F)Nc1cccc(C(F)(F)F)c1
inactive: [1] 8.55% | [2] 6.15% | [3] 3.9% | [4] 6.75% | [5] -3.3% | [6] 10.7%

CC(=O)N(C(C)=O)c1ccccc1/C=C1\CCOC1=O
inactive: [1] -16.4% | [2] -18.9% | [3] -2.25% | [4] -5.05% | [5] 11.6% | [6] -17.6%

CCOC(=O)/C=C\n1c(=O)cc(C)c2ccccc21
inactive: [1] 8.85% | [2] 23.7% | [3] 7.45% | [4] 18.4% | [5] -2.75% | [6] -1.15%

CCCCCCCCCCC#N
inactive: [1] 15.2% | [2] -8.4% | [3] -5.6% | [4] 14.6% | [5] 9.15% | [6] -17.6%

O=C(O)CCC1(C(=O)O)NCCc2c1[nH]c1ccccc21 (stereo unspecified)
inactive: [1] 8.1% | [2] 11.8% | [3] 5.1% | [4] 8.55% | [5] 7.9% | [6] 12.6%
